# Results taken from the supplement of paper PMC8047044.
# Tests used:
# [1] = system: Neuro-2a; test: neurite formation score, plate-normalized to DMSO control mean 5.04 (score (0-8 scale)); higher = more or longer neurites; conditions: 1 µM
# Experimental: (§1)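 Neuro-2a mouse neuroblastoma cells in PLL-coated 96-well plates were pre-treated for 1 h in DMEM(+) with each kinase inhibitor at 1 µM, then switched to serum-free DMEM(-) with inhibitor to induce neurite outgrowth and fixed about 2-3 h later. Three blinded observers scored neurite formation from 0 (no neurites) to 8 (long neurites on almost all cells).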
# [2] = system: Neuro-2a; test: as above; conditions: 0.1 µM
# Experimental: as §1, with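 “at 0.1” for “at 1”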
Compound,neurite formation score [1],neurite formation score [2]
CC(C)(C)n1nc(Cc2cccc3ccccc23)c2c(N)ncnc21,4.63,4.58
C[C@H]1[C@H](C)CC[C@]2(C(=O)O)CC[C@]3(C)C(=CC[C@@H]4[C@@]5(C)C[C@@H](O)[C@H](O)[C@@](C)(CO)[C@@H]5CC[C@]43C)[C@H]12 [Asiatic acid],4.21,5.08
C[C@@H]1CN(CC(=O)Nc2ccc3c(c2)Cc2cccc(-c4cc(=O)cc(N5CCOCC5)o4)c2S3)C[C@H](C)O1,3.9,5.21
c1nc2c(NC3CCCCC3)nc(Nc3ccc(N4CCOCC4)cc3)nc2[nH]1 [Reversine],5.02,4.92
Cc1ccc(NC(=O)c2cccc(C(C)(C)C#N)c2)cc1Nc1ccc2ncn(C)c(=O)c2c1,5.24,4.88
Cc1cc(C)c(/C=C2\C(=O)Nc3ccccc32)[nH]1 [Semaxanib (SU5416)],4.54,5.42
COc1ccc(CNc2nc(N(CCO)CCO)nc3c2ncn3C(C)C)cc1,5.57,4.04
O=C(Nc1ccc(CN2CCOCC2)cc1)c1ccc(-c2cccc(Cl)c2)o1,4.9,5.54
O=C1NC(=O)/C(=C\c2ccc3nccnc3c2)S1,4.14,5.09
CCc1ccc(/C=C2/SC(=S)NC2=O)cc1,5.57,5.04
Oc1cc(O)cc(/C=C/c2ccc(O)c(O)c2)c1 [Piceatannol],4.88,4.75
COc1cc(N2CCC(N)CC2)ccc1Nc1ncc(Cl)c(-c2c[nH]c3ccccc23)n1,4.63,4.92
O=C(c1cccc(Cl)c1F)N1CCN(Cc2cccc(Nc3nccs3)n2)CC1,4.14,1.42
